Assay results taken from ChEMBL document CHEMBL3988442, “University of Dundee, Small-Polar-MMV Screening Library” (2021).
In all, about 48,000 compounds went through this assay and about 13,000 (27%) showed an effect of 50% or more. This is one part of the list.

These compounds were tested on Wolbachia pipientis (assay: Anti-Wolbachia Cell-Based Screen). Settings: 5 µM.
Type: functional
Parameters: scale not given: in the data most compounds retested in dose-response had high values

| Structure (SMILES) | Percent Effect [%] |
| --- | --- |
| O=C(CCc1ccccc1)N1C[C@@H]2CN(Cc3ccoc3)CCO[C@@H]2C1.O=C(O)C(F)(F)F | 22.25 |
| CCNC(=O)c1ccc2c(c1)nc1n2CCN(C(C)C)C1 | 109.5 |
| COc1cc2nc(NCc3cc(C)on3)nc(N)c2cc1OC | -8.416 |
| c1cnn(CC2CN(CCCOc3ccc4c(c3)OCO4)CCO2)c1 (configuration not stated) | 1.566 |
| CC(=O)N1Cc2nccn2CC(CNC(=O)c2ccnnc2)C1 (configuration not stated) | -11.54 |
| c1ccc(-c2cc(CN3C[C@@H]4CC[C@H](C3)N(CC3CC3)C4)on2)cc1 | 2.507 |
| Cc1cccc(OCCNC(=O)CN2CCCC2Cn2cncn2)c1 (configuration not stated) | 115.7 |
| Cc1occc1C(=O)Nc1ccnc(OC2CCOC2)c1 (configuration not stated) | 30.35 |
| Cn1ncc(N2CCC(CNC(=O)[C@@H](N)C3CCCCC3)CC2)cc1=O | -13.96 |
| CCCN(CCc1ccccn1)C(=O)Cn1cc(C)cn1 | 98.5 |
| OCCN(Cc1cccnc1)c1cnc2ccccc2n1 | -10.33 |
| CCc1nc(C2CCCN(C(=O)c3ccc(OC(C)C)nc3)C2)no1 (configuration not stated) | 4.592 |
| CNc1ncc(CN(C)C(=O)c2ccccc2C2CCNC2)cn1 (configuration not stated) | -12.29 |
| O=C(Cc1cccs1)NCC1(O)CCc2ccccc2C1 (configuration not stated) | 1.555 |
| CN1CCN(C(=O)c2cncc(CC3CCCN(C)C3)c2)CC1 (configuration not stated) | -11.29 |
| Cc1cccc(N2CC[C@H]3[C@H]2CCN3C(=O)c2cnn(C)c2)n1 | 8.202 |
| CN(Cc1ccc(F)cc1)CC1(O)CCN(C(=O)c2cccs2)C1 (configuration not stated) | 131.3 |
| O=C(NCCNS(=O)(=O)c1cccc(Cl)c1)C1CCCO1 (configuration not stated) | -1.895 |
| CC(C)(C)c1noc(-c2nc3c([nH]2)CCCNC3=O)n1 | 2.046 |
| Cc1nc(CNC(C(=O)N2CCOCC2)C(C)C)oc1C (configuration not stated) | -5.352 |
| Cc1noc(C)c1-c1cc(CCC2CN(CCC(N)=O)CCO2)ncn1 (configuration not stated) | 120.1 |
| O=C1CCNc2ncc(-c3ccccc3Cl)cc2CN1C1CC1 | 75.8 |
| CC(C)c1ccc(O)c(C(=O)NCc2nncn2C)c1 | -11.21 |

| Structure (SMILES) | Percent Effect [%] |
| --- | --- |
| Cc1ccc(-n2nnc(C(=O)O)c2C)c(C)c1 | 89.24 |
| c1ccc(OCCSC2=NCCN2)cc1 | -0.348 |
| CCc1c(C(=O)O)nnn1-c1cc(C)ccc1C | 72.77 |
| CC1CN(C)c2ccccc2CN1C(=O)c1ccncc1F (configuration not stated) | -16.77 |
| Cc1ccoc1C(=O)N1CCO[C@H]2[C@H](OCC3CCOCC3)CC[C@@H]21 | -7.099 |
| CCc1nccn1C1CCCN(C(=O)c2ccc(C(=O)NC)nc2)C1 (configuration not stated) | -5.671 |
| O=C(c1ccccc1)N1CC2(CCNC2)OCc2ccccc21 (configuration not stated) | 116.8 |
| COCCN1CC(C(=O)N(C)Cc2ccc(Cl)s2)CC1=O (configuration not stated) | 25.53 |
| COc1ccc(CN2CC[C@H](NC(C)=O)[C@@H](O)CC2)c(OC)c1 | -2.423 |
| CN1CCN(Cc2nc3ccccc3[nH]2)[C@H]2CS(=O)(=O)C[C@H]21 | -11.18 |
| CC1(C)CC(N(Cc2ccccc2)Cc2ncc[nH]2)CC(C)(C)N1.O=C(O)CC(O)(CC(=O)O)C(=O)O | 109.1 |
| Cc1cnc(N2CCC3(CC2)CC(NC(=O)N(C)C)CO3)nc1 (configuration not stated) | 3.12 |
| COCC(c1ccccn1)N(C)C(=O)c1cc(-c2cccn2C)n[nH]1 (configuration not stated) | -5.051 |
| COC(=O)c1sccc1S(=O)(=O)NCC1(O)CCOc2ccccc21 (configuration not stated) | -4.679 |
| Cc1cccc(-c2nnc(C(C)N3CCn4c(C)nnc4C3)o2)c1 (configuration not stated) | 3.143 |
| Cc1cc(C)n2c(CCCNS(=O)(=O)c3ccccc3)nnc2n1 | 105.2 |
| CCS(=O)(=O)N1C[C@@H]2CN(Cc3cnn(C)c3)CCO[C@@H]2C1.O=C(O)C(F)(F)F | 4.441 |
| CCN(C(=O)CSc1ccc(C(F)(F)F)cn1)C1CC1 | -14.79 |
| Cc1nc(O)cc(CN2C[C@H](NC(=O)C3CCCC3)[C@@H](C3CC3)C2)n1 | 0 |
| Cc1ccoc1-c1nnc(CN2CCn3c(nnc3C3CC3)C2)o1 | 8.401 |
| CCc1nc(N)nc(N(C)Cc2nncn2CCOC)c1C | -4.118 |
| c1ccc(CN2CCC(NCCSc3ncn[nH]3)C2)cc1 (configuration not stated) | 12.73 |
| COc1cccn(CC(=O)N(C)CCSC)c1=O | -16.92 |

| Structure (SMILES) | Percent Effect [%] |
| --- | --- |
| CN1CCN(C(=O)c2cnc3c(cnn3C3CCCC3)c2)CC1 | 4.55 |
| CC(=O)N1CCc2c(nc(-c3cccnc3)nc2N(C)CC(O)CO)C1 (configuration not stated) | -2.171 |
| Cn1cc(CN2C[C@@H](F)[C@@H](OCc3nc4cnccc4[nH]3)C2)cn1 | -2.303 |
| CN(Cc1nc(Cc2ccccc2F)no1)CC1Cc2ccccc2O1 (configuration not stated) | 1.647 |
| CCC[C@@H]1CN(Cc2ccc3c(c2)OCCO3)C[C@H]1C(=O)O | -6.164 |
| CSC(C)C(=O)NCCC(=O)N1CCN(c2ccccn2)CC1 (configuration not stated) | 112.5 |
| Cn1ncc2c(=O)[nH]c(CN3CCCC3CC(C)(C)C)nc21 (configuration not stated) | 114.1 |
| CC(C)c1nc(CN2CCOC(CNc3cccnn3)C2)cs1 (configuration not stated) | 87.62 |
| N#Cc1ccc(C(=O)N2C[C@H](OCc3cccnc3)[C@H]3COC[C@H]32)cc1 | 101.1 |
| CCc1nc(C2CCCN2CCCS(=O)(=O)c2ccccc2)no1 (configuration not stated) | 0.9329 |
| Cc1nnc(NCc2cccc(OCC3CCCO3)c2)c(C#N)c1C (configuration not stated) | 98.93 |
| OCC(CO)N1CCC(c2nccnc2Nc2cnccn2)CC1 | 132.8 |
| COCCNC(=O)c1cc(S(=O)(=O)N2CCCCC2)cs1 | 0.5112 |
| CCC(C#N)NC(=O)CCCOc1cccc(C(C)=O)c1 (configuration not stated) | 2.653 |
| COc1ccnc(NC(=O)CSCc2cccnc2)c1 | 1.726 |
| Cc1nc[nH]c1CN1CCOC(c2ccc(Cl)c(Cl)c2)C1 (configuration not stated) | 1.288 |
| CCCC(=O)N(CCCN1CCOCC1)c1nc2c(Cl)cccc2s1.Cl | 31 |
| CCC(CO)N(Cc1ccco1)C(=O)c1ccccc1NC (configuration not stated) | -1.044 |
| CC(C)(C)c1cnc(CN2CCC[C@H]2CO)o1 | -3.159 |
| CCn1c(CN2CCCC2)nnc1C1CCN(Cc2ccccn2)CC1 | -10.72 |
| O=C(O)C(F)(F)F.O=C(O)C(F)(F)F.c1cnc(N2CCCC3(CN(CC4CCOCC4)CCO3)C2)cn1 (configuration not stated) | -4.594 |
